Reference: the supplement of paper PMC11417369
Whole data set: some 25,000 sequences, median “ln(normalized median fluorescence intensity)” near 9.3, cut for the highest 2% near 10. The sample as a whole holds a higher share of the highest values than the screen did.

tested on: PF3D7_0420300 AP2 domain 1 (GST-tagged); experiment: gcPBM binding intensity (ln(normalized median fluorescence intensity)); higher = stronger DNA binding
Summary of the method: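 An Agilent 4 × 180k array of primer-extended double-stranded 36-bp intergenic genomic probes, with negative controls, was incubated for 1 h with GST-tagged P. falciparum DNA-binding domains expressed in E. coli. Alexa488 anti-GST antibody detected bound protein, scanned at 488 nm. Binding intensity is the highest Masliner-normalised natural-log median intensity across replicate spots of either probe orientation.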

Sequence	gcPBM binding intensity (ln)
AAAAAAAAAAAAAACACACACACAAGAGTATATAAA [CACACA_site6580]	9.99
TTTTATGATAATTTTGCACACACTTAGGAAAAATTA [CACACA_site1556]	9.31
AAAAAAAAAAAACACACACACACAAATACATACACA [CACACA_site706]	10.2
GTTCATAAATTAAACACACACACACCGCTGGATACC [CACACA_site5779]	10.1
TTTTCAAAATAATATTATATCAAATGCTAAAAAGAA [TGCATGCA_negctrl_site588]	8.96
ATTATTACTATATGTGTACACATCAACTGGTTTGAT [CACACA_site5563]	9.39
TATATTAAACCATGTAGTACCTTGAATAAATATTAT [XGTACX_site8254]	9.23
TATACAGATAAATACACACACACATATATATATATA [CACACA_site4845]	10
AGTATACATATATATACACACACATATATATATATA [CACACA_site7883]	9.61
CCAAACAAAAAAAAAAGTACATAAAACACCTATTTG [XGTACX_site5645]	9.46
AAAAATTTGGCATACACACACACACGCACACGCACA [CACACA_site6422]	10.2
AAAAAGAAAAAACTTACACACATATATACAGACATG [CACACA_site550]	9.93
ATAATATGAAAACACACACACACACCCAAAAAAAAA [CACACA_site2011]	10.2
AGGATACACGGACACACACACATATATATATATATA [CACACA_site4654]	9.9
AAGGCAAACAAACACACACACATATATACCTATATA [CACACA_site5203]	10
TGAATATTCATGTGTGTGCGCATGTTGTTAGACCAT [GTGCAC_site9869]	9.69
TTCCCATGTAATATTAAACACACACCCATATAACAC [CACACA_site7905]	9.76
TAATTCTTGTAAAATGTGCGCAGTAGATATAGTTTT	9.27
TTATATTAATTTTGTTGTACTATTTGTGCATTAAAT [XGTACX_site4790]	9.21
CTCTTGTCATTTTGCACACACACATGGATAGGTTAT [CACACA_site5655]	10.2
CATATAAAAGGACACACACACACATATATATATATA [CACACA_site4674]	10
TAATTAACAAACTATAGTACACAAAATACTTCATAT [XGTACX_site6375]	9.44
TAAATATCAAGACACACACACAAAAGTGAATAAATA [CACACA_site7723]	9.9

Sequence	gcPBM binding intensity (ln)
TATATTTATTATAATTGTACATAAAATAAACTAAGA [XGTACX_site4318]	9.19
ATATAAAGAAAAGGAACACACAAATATATATATATA [CACACA_site463]	9.57
TATATATATAAATACACACACACACCGATATATATA [CACACA_site5408]	10.1
AGATACTTTCCTCAAACACACAAAACTATACAACAA [CACACA_site1474]	9.45
GAAGGAAATAATAGTAGTACAAATGGTAAGAAATAT [XGTACX_site5845]	9.7
CAAATATATATTTTCTGTACAAATACAATTAATACT [XGTACX_site2694]	9.13
ATATATACATATAACACACACATATATATATATATA [CACACA_site2575]	9.56
TATAGATACCTATACACACACACACGGACATATATA [CACACA_site7585]	10.2
AAAAAGGATAAACACACACACACACCGATATATATA [CACACA_site8206]	10.2
CAAAAAAAATTATACACACACACACCCATATATATA [CACACA_site1044]	10.2
AATATATACATATATACACACACATATATATATATA [CACACA_site8907]	9.75
CATTCAAACAAAAAAAGTACTCATCACATAATATAT [XGTACX_site1251]	9.44
TATACTCAGAAACACACACACACACCCAAAAAAAAA [CACACA_site4434]	9.97
TATATATATATATAAACACACATAAATATAAATATA [CACACA_site1121]	9.6
CTAAAAATTTTAATTGCACACCACGTTGGACTATTT [CACACA_site1489]	9.24
ATCAAGCACGGACACACACACACACCCAGACCCCCA [CACACA_site4360]	10.1
TGTGTAAGATCTTGGATGATGATAAGAATCTACTAG [CACACA_negctrl_site1167]	9.11
TTTATTTTCCAAAGGGTGCACATAGTTGAAACGATA	9.2
TTTAAAAAAATTCATGCACACGAAATAAAAAGCACC [CACACA_site8214]	9.71
TTTTTATGTAGAATTTTTTTATTTTTTCAAAATGGA [CACACA_negctrl_site166]	8.69
CATATTTTTTCTTAAACACACACATATATATATATA [CACACA_site8920]	9.61
AAAAAAAAAAAAAAATACAAGCACATTTATATAAGC [GTGCAC_negctrl_site695]	9.46
